Compound activity deposited in PubChem by National Center for Advancing Translational Sciences (NCATS).
HT1080 IDH1KD tx = toxicity to HT-1080 IDH1 knockdown cells (counter line); actives 2% (n = 360,000); HT-1080 IDH1 knockdown viability, ATP luminescence, 48 h; AID 686971; Potency, µM (top dose mostly 46.1 µM), inactives show top-dose activity, negative = toxicity, most hits filed as cytotoxic;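 further: potency means the concentration at half of the fitted maximal effect; 0% = DMSO wells and -100% = cell-free medium wells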
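After a 2 h attachment period, IDH1KD HT-1080 cells took pin-transferred compound for 48 h at 37 °C; ATP-based luminescence after 10 min room-temperature reagent incubation reported viability.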
HT1080-NT tox = kills 2HG-producing HT-1080-NT fibrosarcoma cells; HT-1080-NT fibrosarcoma viability, CellTiter-Glo ATP luminescence, 48 h; Potency, µM (series often up to 46.1 µM), for the others: at the highest dose activity, negative = less viability, actives largely listed as cytotoxic; actives 1.6% (n = 360,000); AID 686970;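 further: NT is the 2HG producing partner of a matched IDH1 knockdown line; potency means the concentration at half of the fitted maximal effect; 0% = DMSO-treated cells and -100% = media-only wells without cells; nearly all actives have a fitted effect of over 55% in size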
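Viability of the 2HG-overproducing fibrosarcoma line after 48 hours of compound exposure at 37 degrees C was determined by luminescence with CellTiter-Glo, and concentration-effect curves were then fitted and categorized.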
IL-1B inflam inh = inflammasome signaling inhibition, IL-1 beta readout. THP-1 LPS/ATP IL-1B secretion, AlphaLISA, 16 h; hits give low values. actives 4.7% (n = 360,000). activity change, % at 57.5 µM; in the data active means activity change below about -50%; inconclusive means mostly about -30% to -49%
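Secreted IL-1B measured by AlphaLISA bead assay after 16 h compound exposure of THP-1 cells; compounds (final up to 57.5 uM) added 1 h before LPS (250 ng/mL) and ATP (1.25 mM) stimulation; lower signal means less secretion.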
KB-3-1 cytotox = KB-3-1 parental cell cytotoxicity. Potency, µM (highest dose often 46.1 µM), most hits filed as cytotoxic. actives 1.4% (n = 400,000). KB-3-1 viability, CellTiter-Glo ATP luminescence, 72 h. AID 1347075; further: potency means the concentration at half of the fitted maximal effect; nearly all actives have a fitted effect of over 60% in size
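Cells are dispensed, compounds pinned in, plates held at 37 °C for 72 h, then CellTiter-Glo is added and luminescence read after 10 minutes. Cell line: parental KB-3-1 in phenol-red-free DMEM, 10% FBS.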
KB-V1 MDR tox = KB-V1 MDR subline cytotoxicity. actives 3.4% (n = 400,000). Potency, µM (doses to about 46.1 µM), hits mostly cytotoxic. AID 1347076. KB-V1 MDR cells viability, CellTiter-Glo, 72 h; further: potency means the concentration at half of the fitted maximal effect; nearly all actives have a fitted effect of over 60% in size
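Cytotoxicity toward P-gp-expressing KB-V1 cells was determined as loss of CellTiter-Glo luminescence after 72 h at 37 degrees C. Compounds were tested in quantitative HTS format across a concentration range, with curves fitted to normalized data.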
* = called active by the depositor; i = inactive; ? = inconclusive; · = no result shown; [ ] = dose if it differs, or a comment. Most compounds without a hit are left out; they make up all but 8.8% or so of the library. Unless noted, the call rests on the fitted dose curve; in most records, active means well fitted curve in the direction sought with a large enough effect; inconclusive means small, poorly fitted or top-dose-only effect, or another doubt; inactive means no such curve, though single readings can be large; an effect the other way counts as inactive or inconclusive. Unless noted, on the % scale 0 is the no-effect control and ±100 the full control effect.

SMILES	HT1080 IDH1KD tx	HT1080-NT tox	IL-1B inflam inh	KB-3-1 cytotox	KB-V1 MDR tox
Cc1c(CCOC(=O)c2cc([N+](=O)[O-])cc([N+](=O)[O-])c2)sc[n+]1CC(=O)c1ccc(Br)cc1	-20.9%	-0.7%	-97.2*	i	?
Cc1ccccc1C(=O)NNC(=S)NC(=O)c1ccc(Cl)cc1Cl	0.0%	?	26.3	i	?
COc1ccc2[nH]c3c(=O)n4c(nc3c2c1)SCC4	-19.3%	-17.4%	-9.8	i	i
N#Cc1c(NC(=S)NC(=O)C2CCCC2)sc2c1CCCCC2	-19.9%	-10.9%	-54.4*	i	?
O=C(N/N=C/C(Br)=C/c1ccccc1)c1cccs1	?	-22.7%	?	i	i
CN(C)CCCN(C(=O)CCS(=O)(=O)c1ccccc1)c1nc2cc3c(cc2s1)OCO3	5.7%	-10.7%	-106.8*	?	?
O=C(O)c1cccc(NC(=S)NC(NC(=O)c2cccc([N+](=O)[O-])c2)C(Cl)(Cl)Cl)c1 (stereo unspecified)	6.9%	7.0%	8.0	i	i
Cc1[nH]c2ccccc2c1C(=O)CN1CCN(C/C=C/c2ccccc2)CC1	?	23.1µM*	?	?	?
CC(O)CN=c1cc(-c2ccccc2)oc2ccc(Cl)cc12 (stereo unspecified)	?	?	-72.3*	20.6µM*	?
CN1CCN(C(=O)CCCN2C(=O)/C(=C/c3ccccc3)SC2=S)CC1	?	?	-96.9*	?	?
O=C(Nc1ncc(Cc2ccc(Cl)cc2Cl)s1)c1ccc([N+](=O)[O-])cc1	-1.2%	-5.9%	-10.4	5.8µM*	?
CCOC(=O)c1c(CSC(=N)N)n(C)c2cc(Br)c(OC(C)=O)cc12	?	?	-101.9*	i	i
CC(=O)Oc1ccc(/C=N/NC(=O)c2ccc(N(C)S(=O)(=O)c3ccccc3)cc2)cc1	-12.4%	-24.9%	2.8	i	?
COC1CCCN(C(=O)c2ccc3oc(Cc4ccc(Cl)cc4)nc3c2)C1 (stereo unspecified)	-4.7%	6.8%	-0.3	i	2.59µM*
O=c1c(C(c2ccc(Br)cc2)c2c(O)nc3n(c2=O)CCCS3)c(O)nc2n1CCCS2	9.1%	0.0%	19.9	?	i
COCCN(C(=O)COC(=O)/C=C/c1nc2ccccc2s1)c1c(N)n(Cc2ccccc2)c(=O)[nH]c1=O	?	-29.5%	-95.6*	i	i
COc1ccc(NC(=O)CCCOc2ccc(C)cc2)cc1S(=O)(=O)N1CCCCC1	-25.5%	-16.3%	-2.4	i	i
CCOC(=O)c1cnc(-n2nc(C)cc2C)nc1NC1CCCC1	?	?	24.0	i	5.17µM*
O=C(c1cccc(Cl)c1)N1CCN(Cc2ccc3c(c2)OCO3)CC1	7.2%	7.8%	-9.2	i	i
CCOc1ccc(NS(=O)(=O)c2ccc3[nH]c4c(c3c2)CCCCC4)cc1	·	·	·	?	i
COc1ccc2c(c1)c(=O)c(S(=O)(=O)c1ccc(Cl)cc1)cn2Cc1cc(C)ccc1C	·	·	·	i	i
Cc1ccc(C(=O)NCCOc2cccc(C)c2)cc1	-1.1%	0.9%	-19.6	i	i
CCCCCc1c(-c2ccccc2)ncn1CCc1ccccc1OC	?	?	0.0	?	14.6µM*
CCC(C)(C)c1ccc(OCCCC[n+]2ccccc2)c(C(C)(C)CC)c1	?	16.4µM*	-14.2	9.2µM*	?
COc1ccccc1CNC(=O)COC(=O)c1ccccc1-c1ccccc1	-2.4%	-3.8%	-83.3*	i	?
SMILES	HT1080 IDH1KD tx	HT1080-NT tox	IL-1B inflam inh	KB-3-1 cytotox	KB-V1 MDR tox
CCOC(=O)N1CCN(C(=O)/C(=C/c2ccc(Br)cc2)NC(=O)c2ccc(OC)cc2)CC1	-0.8%	5.1%	0.4	i	18.4µM*
CCN(CC)S(=O)(=O)c1ccc(N2CCc3ccccc3C2)nc1	?	?	-101.2*	?	i
COc1ccc(C(=O)NCC(=O)NCC2(N(C)C)CCCCC2)cc1OC	5.1%	12.1%	2.1	i	i
CCc1ccc(/C=C2\SC(=S)N(CCC(=O)N3CCN(C)CC3)C2=O)cc1	0.8%	-3.6%	-6.7	i	i
CCN1CCc2nc3sc(C(=O)Nc4cccnc4Cl)c(N)c3cc2C1	-2.1%	4.2%	?	i	i
COc1ccc2cc3c(N)nn(C(=O)c4ccccc4Cl)c3nc2c1	-8.6%	?	-65.1*	?	?
Cc1c(Cl)c([N+](=O)[O-])nn1CCCC(=O)N1CCN(c2ccccc2)CC1	3.7%	3.7%	-6.6	i	i
Cc1ccc(NS(=O)(=O)c2cc(C(=O)Nc3cccc(N(C)S(C)(=O)=O)c3)ccc2C)c(C)c1	-0.8%	-1.6%	-6.7	i	16.4µM*
Cc1cccc(NC(=O)CNC(=O)CSc2nc(N)cc(N)n2)c1C	7.1%	16.1%	23.3	i	i
O=C1CCC/C1=c1\s/c(=C/c2cccnc2)c(=O)n1-c1ccccc1	-0.7%	1.6%	-73.2*	·	·
CCOC(=O)[C@@H]1[C@H]2COc3ccccc3[C@@H]2N2C(=O)N(c3cccc(F)c3)C(=O)[C@@]12C	0.2%	9.1%	29.0	i	i
Fc1ccc(/C=C/c2ccc3ccccc3n2)cc1	·	·	·	11.6µM*	i
CCOc1ccc(CNC(=O)Cc2ccc(NC(=O)N3CCSc4ncccc43)cc2)cc1	·	·	·	i	i
Cc1ccc(C)c(Nc2cc(C)nc(-c3ccccc3O)n2)c1	?	?	0.0	2.59µM*	i
CN(Cc1c(F)cccc1Cl)C(=O)CNC(=O)c1sc2ccccc2c1Cl	-5.5%	-2.2%	-51.8*	i	?
CC(C)CC(NS(=O)(=O)OCC(Cl)(Cl)Cl)c1ccccc1 (stereo unspecified)	-25.9%	?	-20.2	i	23.1µM*
Cc1cc(C)c2c(ccc3ccccc32)n1	18.7%	9.0%	1.1	i	?
O=C(OCc1cccc(F)c1)c1cc2ccccc2cc1O	6.5%	12.0%	4.6	i	i
CN(C)CCNC(=O)c1coc(=O)c(Br)c1	-3.6%	-1.5%	-10.3	i	i
Cc1ccccc1/C=N/Nc1nc2ccccc2c(=O)n1O	14.3%	-12.0%	-12.7	i	?
CCOC(=O)c1c(-c2ccccc2)oc2ccc(OCC(O)CN(C)C)cc12 (stereo unspecified)	14.6µM*	25.9µM*	-65.1*	?	?
Oc1ccc(N2CCN(c3ccnc4cc(Cl)ccc34)CC2)cc1	-21.9%	-23.7%	-11.5	16.4µM*	14.6µM*
CCN1/C(=C/c2cc[n+](CCCS(=O)(=O)[O-])c3ccccc23)Sc2ccccc21	0.3%	2.0%	-13.2	i	i
